Several values for one entry are separate records, joined by “and”; a condition that tells them apart may be missing. Equal values may be shown once. About 1,200 (3.2%) of roughly 38,000 compounds showed an effect of 50% or more. The median lay at about -58%. Only a selection was taken, and strong results are over-represented in it overall.
Tested on: Plasmodium falciparum
Assay: Calibr Malaria Delayed Death Assay SOP
Assay type: functional, organism-based
Parameters: scale not given: in the data most compounds retested in dose-response had high values
Conditions: concentration 4.99e-06 (unit not given; other assays of the set use mol/L)

CN1CCC(N(Cc2ccncc2)Cc2nc3c(s2)CCCC3)CC1
Percent Effect: 7.357%

CCn1ccnc1CN1CCCC(CO)(Cc2cccc(Cl)c2)C1 (stereo not given)
Percent Effect: 76.24%

CCN(CC)Cc1ccc(C(=O)NC2CCc3cc(Cl)ccc32)o1 (stereo not given)
Percent Effect: 54.73%

Cc1nc2ccccc2nc1CN1CCCC1c1c(C)nn(C)c1C (stereo not given)
Percent Effect: 56.82%

Cc1nnc(NCC2(c3ccccc3)CCOCC2)c(C#N)c1C
Percent Effect: 3.02%

Cc1ccc(CN2CCC3(CC2)CCN(Cc2ccoc2)CC3)cc1.O=C(O)C(F)(F)F.O=C(O)C(F)(F)F
Percent Effect: 92.5%

O=C(Nc1ccccn1)C1CCN(Cc2cccc3c2OCCO3)CC1
Percent Effect: -6.102%

Cc1cc(C2CCCN2CCC(=O)N2CCc3sccc3C2)no1 (stereo not given)
Percent Effect: -5.731%

COc1ccc2c(c1)OCC(CNC(=O)c1ccc3[nH]nnc3c1)C2 (stereo not given)
Percent Effect: -64.67%

Cn1nccc1-c1cnc2n1CCC21CCN(C(=O)C2(C)CC2)CC1
Percent Effect: -43.4%

Cl.Cl.O[C@@H]1C[C@@](CNCc2ccc(F)cc2)(COc2cccnc2)C[C@@H]1O
Percent Effect: 40.62%

CS(=O)(=O)CCN1CCC(Nc2c(Cl)cccc2C#N)CC1
Percent Effect: -32.59%

O=C(CN1CCCS1(=O)=O)Nc1ccc(OC2CCCC2)cc1
Percent Effect: -131%

C1CCN(CCOC2CCNCC2)CC1
Percent Effect: -37.31%

CN(C)CCN(Cc1cccnc1)C(=O)c1ccn(-c2ccccc2)n1
Percent Effect: 87.52%

Cc1ccc(N2CCC3(CCC(=O)N3Cc3ccncc3)CC2)nn1.O=C(O)C(F)(F)F
Percent Effect: -132.1%

CN1Cc2cc(F)ccc2N(CC(C)(C)O)CCC1=O
Percent Effect: -102.4%

COc1ccc2c(c1)NC(=O)C2OC(=O)Cc1ccccc1C (stereo not given)
Percent Effect: 10.16%

Cc1ccc(-c2cn3c(n2)CO[C@@H](CNCc2cnn(C)c2)C3)cc1
Percent Effect: -51.89%

COCC1c2nnn(C)c2CCN1C(=O)Cc1ccccn1 (stereo not given)
Percent Effect: -28.75%

O=C(Nc1cnn(Cc2ccc(F)cc2Cl)c1)C1CC1
Percent Effect: -1.724%

Fc1ccccc1Sc1ccccc1CNC1=NCCN1.I
Percent Effect: 76.79%

CS(=O)(=O)N1CCN(C(=O)c2cc(-c3ccc(Br)s3)n[nH]2)CC1
Percent Effect: 2.289%

CC(=O)N1CCc2nc(-c3ccccc3)nc(NC(C)C)c2CC1
Percent Effect: -31.72%

Cc1nn(C)c2nc(NCCCN3CCCC(C(N)=O)C3)sc12 (stereo not given)
Percent Effect: -133.1%

O=S(=O)(NCCCN1CC=CC1)c1cncc(Cl)c1
Percent Effect: -214.3%

Cc1ccc(SC2CCCC2)c(C(=O)NCc2n[nH]c(=O)[nH]2)c1
Percent Effect: -25.99%

COc1ccc(CN2CCN(CCn3ccnc3)CC2)cc1F
Percent Effect: -77.09%

CN(C)c1ccnc(N2CCC(NCCOc3ccccc3)CC2)n1
Percent Effect: 59.77%

O=C(O)C(F)(F)F.O=C(O)C(F)(F)F.O[C@@H]1CCN(CC2CCOC2)[C@H]1Cc1cccnc1 (stereo not given in full)
Percent Effect: -68.9%

Cc1nc(C2CCNCC2)cc(N(C)Cc2cc3cc(F)ccc3[nH]2)n1
Percent Effect: 75.18%

CC(=O)N(C)CC(=O)NCC1(c2c(F)cccc2F)CCCC1
Percent Effect: -102.3%

CCc1cnc(N)nc1N1CCCC2(CCOCC2)C1
Percent Effect: -153.3%

Cc1ccc(CN2CC[C@H]3OCC[C@@]3(C(=O)N3CCCO3)C2)o1.O=C(O)C(F)(F)F
Percent Effect: -80.01%

CO[C@@H]1CCN(Cc2ccoc2)C[C@@H]1Cc1ccccc1.O=C(O)C(F)(F)F
Percent Effect: 88.6%

Cc1nc(CO[C@@H]2CC[C@H]3[C@H]2OCCN3Cc2cccnc2)cs1.O=C(O)C(F)(F)F.O=C(O)C(F)(F)F.O=C(O)C(F)(F)F
Percent Effect: -25.46%

CNC(=O)[C@@H]1CC[C@@H]2[C@@H](CCN2Cc2cn(C)c3ccccc23)O1.O=C(O)C(F)(F)F
Percent Effect: -13.73%

CC(=O)c1cccc(S(=O)(=O)NCCNC(=O)c2snnc2C)c1
Percent Effect: -10.04%

Cc1nc[nH]c1CN1CCN(C(=O)CN2CCCC2)[C@H]2CS(=O)(=O)C[C@H]21
Percent Effect: -125.3%

CCC(CC)CN1CCC2(CCCN(c3ncccn3)C2)C1 (stereo not given)
Percent Effect: 60.59%

CN(C)c1ccc(C(=O)NCc2csc(Br)c2)cn1
Percent Effect: -36.5%

CC(C)NC(=O)NC[C@H]1C[C@@H]2CCN1C[C@@H]2CN(C)c1ccccc1
Percent Effect: -39.27%

CC(c1nc(C2CC2)no1)N1CCN(CCN2CCCC2=O)CC1 (stereo not given)
Percent Effect: -34.43%

CS(=O)(=O)N1C[C@H]2CCC[C@@]2(COc2ccccn2)C1.O=C(O)C(F)(F)F
Percent Effect: 2.668%

Cc1csc2c(=O)n3c(nc12)CCN(C(=O)c1ccnn1C)CC3
Percent Effect: -147.1%

Cc1cc(C)n(C2CN(CC(=O)N(C)Cc3ccsc3)C2)n1
Percent Effect: 24.51%

CN(C)S(=O)(=O)N1CC[C@]2(O)CCN(CCCc3cccnc3)C[C@@H]2C1
Percent Effect: -68.67%

CC(C)(C)c1ncc(CNc2ccccc2SCCC(N)=O)s1
Percent Effect: -73.84%

COc1ccccc1CN(Cc1cccnc1)CC1CCCO1.O=C(O)CC(O)(CC(=O)O)C(=O)O (stereo not given)
Percent Effect: -1.656%

Cc1cc(C)c(S(=O)(=O)Nc2cccc3c2OCCO3)cc1C(=O)O
Percent Effect: -20.88%

c1ccc(-n2nnnc2NCc2ccc3c(c2)OCO3)cc1
Percent Effect: -79.7%

Cc1occc1C(=O)NCC1OCCc2cn(C)nc21.O=C(O)C(F)(F)F (stereo not given)
Percent Effect: -17.21%

CN(C)CCN1CCN(Cc2cccs2)Cc2cccnc21.O=C(O)C(F)(F)F.O=C(O)C(F)(F)F.O=C(O)C(F)(F)F
Percent Effect: 77.04%

CO[C@@H]1CCN(c2nnc(C)s2)C[C@@H]1Cc1ccccc1.O=C(O)C(F)(F)F
Percent Effect: -42.62%

COC(=O)C(O)C1CCN(Cc2cccc(-n3cccn3)c2)CC1 (stereo not given)
Percent Effect: -42.85%

Cc1noc(C)c1CS(=O)(=O)CC(=O)N1CCc2sccc2C1
Percent Effect: -29.06%

CCn1cc(-c2cc(C(F)F)n3nc(CC(=O)O)nc3n2)cn1
Percent Effect: -21.51%

c1cc(-c2c[nH]nc2C2CCCCC2)nc(N2CCCCCC2)n1
Percent Effect: -3.373%

Cc1cc(C2CCCN(Cc3nnc(Cc4ccccc4)o3)C2)n[nH]1 (stereo not given)
Percent Effect: -117.5%

CC(=O)N1CCC(=O)N(C2CCCC2)Cc2ccccc21
Percent Effect: -73.21%

O=C(O)C(F)(F)F.O=C(O)C(F)(F)F.c1cnc(N2CCO[C@H]3CN(Cc4ccsc4)C[C@H]32)nc1
Percent Effect: 32.67%

O=C1CC(CNc2cncc(Br)c2)c2ccccc2N1 (stereo not given)
Percent Effect: 9.989%

CC(C)c1nn(C)c(N(C)C)c1CNC1CCOc2ccccc21 (stereo not given)
Percent Effect: -13.52%

COC1CCN(CCNC(=O)NC(C)c2cccc(Cl)c2)CC1 (stereo not given)
Percent Effect: 23.1%

CCC(O)CN1CCN(C(=O)Cc2cc(Cl)ccc2OC)CC1 (stereo not given)
Percent Effect: -20.59%

CC(NC(=O)c1ccc(Cl)cc1)c1nnc(SCC(=O)O)n1C (stereo not given)
Percent Effect: -106.5%

N#CCCNC(=O)c1ccn(-c2ccc3ccccn23)n1
Percent Effect: -51.94%

C[C@@H]1CN(Cc2cn(C)nc2-c2ccccc2F)C[C@H](C)O1
Percent Effect: -119.2%

Cc1cc(CNC(=O)c2ccno2)c(C)o1
Percent Effect: -93.35%

COc1cccc(CN2CCC3(CC(Nc4ccncn4)C3)C2)c1F (stereo not given)
Percent Effect: -62.87%

Cc1nn(C)c(Cl)c1C1CCCN1C(=O)c1cccn1C (stereo not given)
Percent Effect: -34.06%

Cc1nc(-c2nnc[nH]2)sc1C(=O)N1CCCC1c1cccs1 (stereo not given)
Percent Effect: -86.12%

COCCC1COC2(CCN(C(=O)c3cccnc3)CC2)C1.O=C(O)C(F)(F)F (stereo not given)
Percent Effect: -117.3%

O=C(O)CCCC(=O)N1CCC(c2noc3cc(F)ccc23)CC1
Percent Effect: -131.6%

CN(C)CC1(O)CCCN(Cc2ccccc2OCC(=O)N(C)C)C1 (stereo not given)
Percent Effect: -89.01%

FC1(F)CCN(Cc2cccnc2)CC12CCN(c1cnccn1)C2.O=C(O)C(F)(F)F.O=C(O)C(F)(F)F.O=C(O)C(F)(F)F (stereo not given)
Percent Effect: -45.54%

OCCOc1ccccc1CN1CCCC(O)(CO)C1 (stereo not given)
Percent Effect: -48.41%

CC(C)(C)OC(=O)N1CCN(S(=O)(=O)CCCC#N)C2(CCCCC2)C1
Percent Effect: -7.011%

O=C1CC(c2ccc(F)cc2)c2cnn(C3CCCC3)c2N1 (stereo not given)
Percent Effect: -115.7%

COc1ccc(C)cc1CN1CCN(Cc2nccn2C)CC1
Percent Effect: -87.98%

O=C(CCc1nc2cc(Br)cnc2[nH]1)NCCCN1CCOCC1
Percent Effect: -51.18%

O=C(NC[C@H]1OC[C@@H](N(CC2CC2)CC2CC2)[C@@H]1O)Nc1ccccc1
Percent Effect: 64.49%

Cc1n[nH]cc1CNC1(Cc2ccc(Br)cc2)CCCCC1
Percent Effect: 36.65%

CCC1=N[C@@]2(CC[C@@H]3CN(Cc4ccccc4F)C[C@@H]32)C(=O)N1CC.O=C(O)C(F)(F)F
Percent Effect: 37.33%

COCc1cc(N2CCOC(c3ccc(Cl)cc3)C2)ncn1 (stereo not given)
Percent Effect: 9.167%

COc1ccccc1C(C)(C)NCc1ccco1
Percent Effect: 64.69%

CC(C)Nc1ncnc2c1CCN(C(=O)CC1CCCC1)CC2
Percent Effect: -30.46%

CN(C[C@H]1CN2CC[C@H]1C[C@@H]2CNC(=O)c1ccco1)c1ccccc1
Percent Effect: 70.91%

COc1ccccc1OC1CN(C(=O)C(c2ccc(F)cc2)N(C)C)C1 (stereo not given)
Percent Effect: 0.4692%

COc1c(C)cnc(CN2CCC(N(C)C(C)C(N)=O)CC2)c1C (stereo not given)
Percent Effect: 77.51%

O=C(Nc1ccc(-n2cccn2)cc1)N1CCC(O)C1 (stereo not given)
Percent Effect: -73.59%

Cc1cc(C)nc(N(C)CCN(C)C2CCCC2)n1
Percent Effect: 27.63%

CCCn1cc(-c2cc(C(=O)N(C)C)c3ccc(C)cc3n2)cn1
Percent Effect (4.99 µM): -45.66% and -43.3%

CN(Cc1cc(Br)cn1C)C(=O)c1cccnc1
Percent Effect: -12.65%

Cc1c(C)n(CC(O)CN2CCC(O)CC2)c2c(Cl)cccc12 (stereo not given)
Percent Effect: 43.5%

NC(=O)N1Cc2nccn2CC(Cn2ncccc2=O)C1 (stereo not given)
Percent Effect: -152.6%

Cc1ccccc1CS(=O)(=O)CC(=O)N(C)Cc1cccc(F)c1
Percent Effect: -13.79%

CN1CCCN(C(=O)c2ccnn2-c2ccc3ccccn23)CC1.O=C(O)C(F)(F)F
Percent Effect: 69.35%

O=C(CCc1ccsc1)NCC1CCN(Cc2cccs2)CC1
Percent Effect: 58%

Cc1ccccc1CCC1CCCN(C(=O)Cc2cc(=O)[nH]c(N)n2)C1 (stereo not given)
Percent Effect: -123.2%

— ChEMBL document CHEMBL3988442, “University of Dundee, Small-Polar-MMV Screening Library” (2021)
